# Inconclusive results are not listed. Active and inactive are the calls of the source. The calls were made as follows: active = hit-call score of the fitted dose curve at least 0.9, where 1 is the maximum; inconclusive = response in the unintended direction; inactive = score below 0.9.
# Legend:
# [1] = molecular target: human Caspase 5 (CASP5), CASP5 (gene 838) (UniProt P51878); test: NVS_ENZ_hCASP5: NovaScreen (NVS) Enzymatic Assay for human Caspase 5 (CASP5) (AID 2283137)
# How it was run: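 Recombinant E. coli-expressed human caspase 5 in a cell-free enzyme assay; fluorescence intensity read 2 hours after chemical dosing. Single-concentration duplicate screen at 25 uM, then concentration-response up to 50 uM for hits; DMSO negative control.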
# [2] = molecular target: human Beta-secretase (BACE), BACE1 (gene 23621) (UniProt P56817); test: NVS_ENZ_hBACE: NovaScreen (NVS) Enzymatic Assay for human Beta-secretase (BACE) (AID 2283140);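 also: hits are inhibitors that reduce fluorescent substrate signal versus DMSO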
# How it was run: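 Cell-free fluorescence-intensity assay of recombinant BACE1 expressed in SF9 cells, read 1 hour after dosing. Loss of signal indicates reduced protease activity, fitted relative to DMSO negative control. Primary screen at 25 uM in duplicate; actives followed in concentration series.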
# [3] = molecular target: human Caspase 4 (CASP4), CASP4 (gene 837) (UniProt P49662); test: NVS_ENZ_hCASP4: NovaScreen (NVS) Enzymatic Assay for human Caspase 4 (CASP4) (AID 2283143)
# How it was run: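 The cell-free assay used E. coli-expressed enzyme with a fluorogenic substrate, read 2 h after dosing. Signal loss was scored versus DMSO. Screening was in duplicate at 25 uM, then singleton concentration-response up to 50 uM.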
# [4] = molecular target: human Dual Specificity Protein Phosphatase 3 (DUSP3), DUSP3 (gene 1845) (UniProt P51452); test: NVS_ENZ_hDUSP3: NovaScreen (NVS) Enzymatic Assay for human Dual Specificity Protein Phosphatase 3 (DUSP3) (AID 2283152);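 also: phosphatase activity of recombinant human DUSP3 on a fluorogenic substrate without cells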
# How it was run: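 Cell-free assay with recombinant human DUSP3 and fluorogenic substrate, read by fluorescence intensity. Primary screen ran duplicate at 25 uM; actives followed up in concentration series; loss of signal versus DMSO scored.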
# [5] = molecular target: human Elastase, ELANE (gene 1991) (UniProt P08246); test: NVS_ENZ_hElastase: NovaScreen (NVS) Enzymatic Assay for human Elastase (AID 2283153)
# How it was run: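 Cell-free elastase from human neutrophils, 1.5 h after dosing, activity read by absorbance. Primary screen in duplicate at 25 uM; hits (e.g., 30% inhibition) rerun in singleton concentration-response up to 50 uM, fitted versus DMSO.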
# [6] = molecular target: human FYN Proto-Oncogene, Src family Tyrosine Kinase (Fyn), FYN (gene 2534) (UniProt P06241); test: NVS_ENZ_hFyn: NovaScreen (NVS) Enzymatic Assay for human FYN Proto-Oncogene, Src family Tyrosine Kinase (Fyn) (AID 2283161)
# How it was run: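 Recombinant enzyme with fluorescent substrate, product separated by electrophoretic mobility shift; read 1 h after dosing. Duplicate 25 uM single-point screen, actives retested in concentration series; loss of signal vs DMSO.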
# [7] = molecular target: human AKT serine/threonine Kinase 1 (AKT1), AKT1 (gene 207) (UniProt P31749); test: NVS_ENZ_hAKT1: NovaScreen (NVS) Enzymatic Assay for human AKT serine/threonine Kinase 1 (AKT1) (AID 2283138)
# How it was run: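 Cell-free recombinant enzyme with substrate; activity read by fluorescence intensity after electrophoretic mobility shift separating substrate from product, 1 h after dosing. Single-concentration duplicates at 25 uM, then singleton concentration-response up to 50 uM; loss of signal versus DMSO.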
# [8] = molecular target: human Caspase 8 (CASP8), CASP8 (gene 841) (UniProt Q14790); test: NVS_ENZ_hCASP8: NovaScreen (NVS) Enzymatic Assay for human Caspase 8 (CASP8) (AID 2283146)
# How it was run: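 E. coli-expressed enzyme was used in a cell-free fluorogenic substrate assay read 1 h after dosing. Loss of signal was scored relative to DMSO, and the primary screen was run in duplicate at 25 uM.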
# [9] = molecular target: human Esterase Plasma (ES), BCHE (gene 590) (UniProt P06276); test: NVS_ENZ_hES: NovaScreen (NVS) Enzymatic Assay for human Esterase Plasma (ES) (AID 2283157)
# How it was run: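 Esterase from human plasma, cell-free, colorimetric absorbance read 0.25 h after dosing. Screened at 25 uM in duplicate, with threshold-passing chemicals run in concentration-response up to 50 uM; loss of signal fitted versus DMSO.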
# [10] = molecular target: Protein deacetylase HDAC6 (Homo sapiens) (UniProt Q9UBN7); test: NVS_ENZ_hHDAC6: NovaScreen (NVS) Enzymatic Assay for human Histone Deacetylase 6 (HDAC6) (AID 2283164)
# How it was run: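 Recombinant human HDAC6 with fluorescent substrate, 1 h; product separated from substrate by electrophoretic mobility shift. Primary screen in duplicate at 25 uM; actives retested singly in concentration-response up to 50 uM, fitted relative to DMSO.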
# [11] = molecular target: human Aurora Kinase A - serine/threonine-protein Kinase 6 (AurA), AURKA (gene 6790) (UniProt O14965); test: NVS_ENZ_hAurA: NovaScreen (NVS) Enzymatic Assay for human Aurora Kinase A - serine/threonine-protein Kinase 6 (AurA) (AID 2283142)
# How it was run: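 Cell-free enzymatic assay with human Aurora A, 1 hour after dosing. Fluorescent substrate turnover detected after electrophoretic mobility shift separation of substrate and product. Screened at 25 uM, actives retested in concentration-response up to 50 uM.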
# [12] = molecular target: human Colony Stimulating Factor 1 Receptor (CSF1R), CSF1R (gene 1436) (UniProt P07333); test: NVS_ENZ_hCSF1R: NovaScreen (NVS) Enzymatic Assay for human Colony Stimulating Factor 1 Receptor (CSF1R) (AID 2283150)
# How it was run: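 Cell-free recombinant human CSF1R kinase with fluorescent substrate, product separated by electrophoretic mobility shift; read 1 h after dosing. Primary screen at 25 uM in duplicate, actives then in concentration-response up to 50 uM, relative to DMSO.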
# [13] = molecular target: human Epidermal Growth Factor Receptor (EGFR), EGFR (gene 1956) (UniProt P00533); test: NVS_ENZ_hEGFR: NovaScreen (NVS) Enzymatic Assay for human Epidermal Growth Factor Receptor (EGFR) (AID 2283151)
# How it was run: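 Cell-free kinase assay, fluorescence plus electrophoretic mobility shift separating substrate and product, read 1 hour after dosing; loss of signal vs DMSO. Duplicate screen at 25 uM, then concentration-response to 50 uM.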
# [14] = molecular target: human Fibroblast Growth Factor Receptor 1 (FGFR1), FGFR1 (gene 2260) (UniProt P11362); test: NVS_ENZ_hFGFR1: NovaScreen (NVS) Enzymatic Assay for human Fibroblast Growth Factor Receptor 1 (FGFR1) (AID 2283159)
# How it was run: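 Cell-free recombinant kinase with fluorescent substrate, product separated by electrophoretic mobility shift; read 1 hour after dosing, loss of signal relative to DMSO. Initial screen in duplicate at 25 uM, actives followed in concentration series.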
# [15] = molecular target: human Ephrin type-A Receptor 2 (EphA2), EPHA2 (gene 1969) (UniProt P29317); test: NVS_ENZ_hEphA2: NovaScreen (NVS) Enzymatic Assay for human Ephrin type-A Receptor 2 (EphA2) (AID 2283155)
# How it was run: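 Cell-free recombinant EphA2 kinase with specific substrate, 1 h, fluorescence with electrophoretic mobility-shift separation of substrate and product. Primary screen at 25 uM in duplicate; hits retested in singleton concentration-response up to 50 uM, referenced to DMSO.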
# [16] = molecular target: human Ephrin type-A Receptor 1 (EphA1), EPHA1 (gene 2041) (UniProt P21709); test: NVS_ENZ_hEphA1: NovaScreen (NVS) Enzymatic Assay for human Ephrin type-A Receptor 1 (EphA1) (AID 2283158);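 also: activity is signal loss versus DMSO meaning EphA1 kinase inhibition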
# How it was run: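 Biochemical kinase assay run cell-free; 1 h incubation; readout is fluorescence with mobility-shift separation of product. Concentration-response up to 50 uM for actives from a 25 uM screen.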
# [17] = molecular target: Histone deacetylase 3 (Homo sapiens) (UniProt O15379); test: NVS_ENZ_hHDAC3: NovaScreen (NVS) Enzymatic Assay for human Histone Deacetylase 3 (HDAC3) (AID 2283163)
# How it was run: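 Recombinant human HDAC3 with fluorescent substrate, 1 h after dosing; product separated from substrate by electrophoretic mobility shift and read by fluorescence. Primary screen at 25 uM in duplicate; actives (e.g. ≥30% inhibition) retested in concentration-response up to 50 uM.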
# Sequence of human Caspase 4 (CASP4), CASP4 (gene 837) (P49662 whole entry, looked up): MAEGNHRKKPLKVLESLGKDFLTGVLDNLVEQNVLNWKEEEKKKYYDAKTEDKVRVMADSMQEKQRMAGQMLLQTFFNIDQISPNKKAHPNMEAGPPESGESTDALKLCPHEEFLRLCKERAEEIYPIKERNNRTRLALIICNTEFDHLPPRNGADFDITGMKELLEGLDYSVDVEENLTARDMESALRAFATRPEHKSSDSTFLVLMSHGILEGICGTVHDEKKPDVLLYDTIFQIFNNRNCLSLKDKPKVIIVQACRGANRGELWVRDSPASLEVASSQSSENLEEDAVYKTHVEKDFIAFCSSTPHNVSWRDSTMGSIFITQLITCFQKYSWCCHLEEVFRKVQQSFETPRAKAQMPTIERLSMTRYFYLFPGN
# Sequence of human Esterase Plasma (ES), BCHE (gene 590) (P06276 whole entry, looked up): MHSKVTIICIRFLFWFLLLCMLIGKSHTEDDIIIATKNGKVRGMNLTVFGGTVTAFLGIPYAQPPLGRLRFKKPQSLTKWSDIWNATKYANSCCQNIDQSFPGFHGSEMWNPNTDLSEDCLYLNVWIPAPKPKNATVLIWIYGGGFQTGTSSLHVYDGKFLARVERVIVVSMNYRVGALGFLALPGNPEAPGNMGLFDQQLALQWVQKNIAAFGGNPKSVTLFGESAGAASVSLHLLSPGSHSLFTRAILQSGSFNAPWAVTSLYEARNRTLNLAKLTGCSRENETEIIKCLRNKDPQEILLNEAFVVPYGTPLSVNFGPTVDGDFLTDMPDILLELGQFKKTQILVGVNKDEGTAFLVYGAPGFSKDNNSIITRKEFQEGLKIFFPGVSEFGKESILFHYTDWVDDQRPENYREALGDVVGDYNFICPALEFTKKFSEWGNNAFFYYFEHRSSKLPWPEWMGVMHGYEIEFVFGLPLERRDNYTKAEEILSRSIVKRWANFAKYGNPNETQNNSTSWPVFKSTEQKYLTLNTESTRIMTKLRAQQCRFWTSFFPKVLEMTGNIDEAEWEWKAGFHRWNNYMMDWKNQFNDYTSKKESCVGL
# Sequence of human FYN Proto-Oncogene, Src family Tyrosine Kinase (Fyn), FYN (gene 2534) (P06241 whole entry, looked up): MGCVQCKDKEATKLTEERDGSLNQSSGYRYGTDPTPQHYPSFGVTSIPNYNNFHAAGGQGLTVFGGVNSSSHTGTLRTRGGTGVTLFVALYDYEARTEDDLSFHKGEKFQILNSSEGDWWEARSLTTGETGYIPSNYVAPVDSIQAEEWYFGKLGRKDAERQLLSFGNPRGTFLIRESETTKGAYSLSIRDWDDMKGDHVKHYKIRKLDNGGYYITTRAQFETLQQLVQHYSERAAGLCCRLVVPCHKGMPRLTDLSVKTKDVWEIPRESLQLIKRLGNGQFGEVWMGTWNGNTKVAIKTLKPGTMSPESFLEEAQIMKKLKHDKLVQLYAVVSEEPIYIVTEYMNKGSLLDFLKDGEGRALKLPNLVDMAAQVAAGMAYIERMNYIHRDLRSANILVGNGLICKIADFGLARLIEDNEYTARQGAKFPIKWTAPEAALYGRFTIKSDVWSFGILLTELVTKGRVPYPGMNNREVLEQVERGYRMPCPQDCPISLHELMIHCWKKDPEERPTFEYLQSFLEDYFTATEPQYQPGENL
# Sequence of human Fibroblast Growth Factor Receptor 1 (FGFR1), FGFR1 (gene 2260) (P11362 whole entry, looked up): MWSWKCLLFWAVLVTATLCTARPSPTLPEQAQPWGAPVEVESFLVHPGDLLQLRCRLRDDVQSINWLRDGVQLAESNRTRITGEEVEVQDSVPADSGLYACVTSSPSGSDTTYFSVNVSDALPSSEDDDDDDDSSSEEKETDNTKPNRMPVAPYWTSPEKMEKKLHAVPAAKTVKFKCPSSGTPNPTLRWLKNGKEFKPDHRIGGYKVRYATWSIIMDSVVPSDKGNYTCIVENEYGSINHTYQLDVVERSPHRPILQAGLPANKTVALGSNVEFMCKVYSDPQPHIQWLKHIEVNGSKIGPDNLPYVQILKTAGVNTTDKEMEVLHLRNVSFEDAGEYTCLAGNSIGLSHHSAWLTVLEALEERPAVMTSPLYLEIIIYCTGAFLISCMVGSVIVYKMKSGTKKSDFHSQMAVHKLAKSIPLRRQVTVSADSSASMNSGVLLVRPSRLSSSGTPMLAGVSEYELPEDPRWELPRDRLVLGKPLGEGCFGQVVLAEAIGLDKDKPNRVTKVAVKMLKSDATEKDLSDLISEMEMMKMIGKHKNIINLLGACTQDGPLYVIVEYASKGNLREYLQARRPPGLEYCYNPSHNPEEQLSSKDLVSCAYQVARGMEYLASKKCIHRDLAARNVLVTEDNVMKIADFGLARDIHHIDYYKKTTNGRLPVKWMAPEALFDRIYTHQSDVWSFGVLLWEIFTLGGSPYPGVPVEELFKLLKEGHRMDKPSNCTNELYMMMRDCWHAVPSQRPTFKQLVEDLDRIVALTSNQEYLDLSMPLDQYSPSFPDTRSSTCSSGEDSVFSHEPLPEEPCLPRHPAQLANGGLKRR
# Sequence of human Epidermal Growth Factor Receptor (EGFR), EGFR (gene 1956) (P00533 whole entry, looked up): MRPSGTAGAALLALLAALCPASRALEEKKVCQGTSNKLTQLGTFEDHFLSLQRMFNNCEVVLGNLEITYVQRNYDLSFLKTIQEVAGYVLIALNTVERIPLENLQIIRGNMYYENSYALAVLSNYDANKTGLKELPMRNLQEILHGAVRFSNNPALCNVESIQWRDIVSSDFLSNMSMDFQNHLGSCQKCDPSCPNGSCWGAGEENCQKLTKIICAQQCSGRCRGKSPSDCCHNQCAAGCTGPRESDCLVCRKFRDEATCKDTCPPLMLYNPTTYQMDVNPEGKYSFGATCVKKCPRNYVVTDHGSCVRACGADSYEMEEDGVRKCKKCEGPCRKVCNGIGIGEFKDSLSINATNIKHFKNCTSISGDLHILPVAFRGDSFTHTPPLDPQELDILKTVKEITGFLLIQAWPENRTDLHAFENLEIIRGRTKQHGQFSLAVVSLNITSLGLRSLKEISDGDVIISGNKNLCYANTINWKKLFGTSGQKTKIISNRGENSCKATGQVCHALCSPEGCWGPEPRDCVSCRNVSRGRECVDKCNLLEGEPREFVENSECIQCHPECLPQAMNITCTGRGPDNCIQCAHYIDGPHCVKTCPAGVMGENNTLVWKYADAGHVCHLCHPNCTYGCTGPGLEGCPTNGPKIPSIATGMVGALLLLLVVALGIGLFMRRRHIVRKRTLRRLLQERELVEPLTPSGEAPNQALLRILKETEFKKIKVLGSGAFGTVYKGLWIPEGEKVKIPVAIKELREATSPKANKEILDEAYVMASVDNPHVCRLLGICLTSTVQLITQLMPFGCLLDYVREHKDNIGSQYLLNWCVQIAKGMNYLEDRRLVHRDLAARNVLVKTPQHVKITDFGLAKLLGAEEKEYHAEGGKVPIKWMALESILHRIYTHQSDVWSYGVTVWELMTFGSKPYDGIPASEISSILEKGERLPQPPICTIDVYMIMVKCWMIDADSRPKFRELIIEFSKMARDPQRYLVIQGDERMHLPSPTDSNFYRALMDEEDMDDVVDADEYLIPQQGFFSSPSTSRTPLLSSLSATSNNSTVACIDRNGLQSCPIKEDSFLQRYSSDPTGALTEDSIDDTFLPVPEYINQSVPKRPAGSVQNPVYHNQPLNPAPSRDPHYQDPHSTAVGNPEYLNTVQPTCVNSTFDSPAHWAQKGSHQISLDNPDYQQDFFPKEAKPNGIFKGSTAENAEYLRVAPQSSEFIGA
# Sequence of human Ephrin type-A Receptor 2 (EphA2), EPHA2 (gene 1969) (P29317 whole entry, looked up): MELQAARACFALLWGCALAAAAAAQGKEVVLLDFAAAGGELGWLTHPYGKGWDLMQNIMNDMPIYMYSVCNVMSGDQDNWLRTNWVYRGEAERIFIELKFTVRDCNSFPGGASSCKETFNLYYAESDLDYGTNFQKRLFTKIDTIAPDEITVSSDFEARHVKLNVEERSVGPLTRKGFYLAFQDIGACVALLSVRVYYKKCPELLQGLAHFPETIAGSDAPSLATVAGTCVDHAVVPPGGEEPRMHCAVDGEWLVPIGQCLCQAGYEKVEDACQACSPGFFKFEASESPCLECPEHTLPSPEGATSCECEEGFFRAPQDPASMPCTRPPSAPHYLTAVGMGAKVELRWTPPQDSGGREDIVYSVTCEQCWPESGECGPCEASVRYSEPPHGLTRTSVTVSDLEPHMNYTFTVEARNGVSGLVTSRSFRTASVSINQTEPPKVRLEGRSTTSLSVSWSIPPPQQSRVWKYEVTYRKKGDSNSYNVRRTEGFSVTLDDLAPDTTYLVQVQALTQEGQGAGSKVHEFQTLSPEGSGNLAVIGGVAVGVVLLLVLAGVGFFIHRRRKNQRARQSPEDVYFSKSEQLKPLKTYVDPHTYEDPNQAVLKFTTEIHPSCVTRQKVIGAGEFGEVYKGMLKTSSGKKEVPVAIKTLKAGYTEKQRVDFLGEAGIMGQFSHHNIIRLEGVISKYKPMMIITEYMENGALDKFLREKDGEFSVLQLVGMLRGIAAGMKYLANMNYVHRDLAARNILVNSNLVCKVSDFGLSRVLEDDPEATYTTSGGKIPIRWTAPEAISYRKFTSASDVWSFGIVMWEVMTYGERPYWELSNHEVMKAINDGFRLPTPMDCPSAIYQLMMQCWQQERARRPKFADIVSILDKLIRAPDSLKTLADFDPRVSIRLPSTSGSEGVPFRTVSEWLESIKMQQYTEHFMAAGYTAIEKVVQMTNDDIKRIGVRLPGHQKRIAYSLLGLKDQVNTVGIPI
# Sequence of human Beta-secretase (BACE), BACE1 (gene 23621) (P56817 whole entry, looked up): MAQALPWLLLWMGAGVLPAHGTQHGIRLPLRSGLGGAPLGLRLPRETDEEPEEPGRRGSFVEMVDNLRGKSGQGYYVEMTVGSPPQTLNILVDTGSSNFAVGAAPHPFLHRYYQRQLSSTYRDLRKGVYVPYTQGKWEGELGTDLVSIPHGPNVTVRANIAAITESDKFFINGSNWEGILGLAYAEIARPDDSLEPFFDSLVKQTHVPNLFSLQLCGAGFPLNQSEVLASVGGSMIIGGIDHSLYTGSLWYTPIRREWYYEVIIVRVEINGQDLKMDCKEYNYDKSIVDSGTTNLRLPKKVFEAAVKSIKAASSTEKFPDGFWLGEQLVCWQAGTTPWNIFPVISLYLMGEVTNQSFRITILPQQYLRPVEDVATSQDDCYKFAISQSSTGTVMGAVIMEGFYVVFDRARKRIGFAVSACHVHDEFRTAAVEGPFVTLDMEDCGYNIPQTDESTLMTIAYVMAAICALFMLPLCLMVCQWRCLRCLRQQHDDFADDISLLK
smiles,measurement,setting,value
Cc1ccc(N=C=O)cc1N=C=O,outcome,[1],inactive
same,AC50,[2],8.64 µM (active)
same,AC50,[3],13.7 µM (active)
same,AC50,[4],12.6 µM (active)
same,AC50,[5],8.38 µM (active)
c1ccc2c(c1)-c1cccc3cccc-2c13,AC50,[2],1.18 µM (active)
same,outcome,[6],inactive
O=[N+]([O-])c1ccc(Oc2ccc(Cl)cc2Cl)cc1,outcome,[2],inactive
same,outcome,[5],inactive
CCCCCOC(=O)c1ccccc1C(=O)OCCCCC,AC50,[2],11.5 µM (active)
same,outcome,[5],inactive
Clc1ccc(Cl)c(Cl)c1,outcome,[7],inactive
same,outcome,[8],inactive
c1ccc(C2CO2)cc1 (stereo not given),outcome,[1],inactive
c1ccc(NNc2ccccc2)cc1,outcome,[7],inactive
same,outcome,[3],inactive
same,AC50,[9],31.6 µM (active)
same,outcome,[10],inactive
Nc1ccc([N+](=O)[O-])cc1,outcome,[11],inactive
same,outcome,[8],inactive
same,outcome,[12],inactive
CC(C)(C)C(O)(CCc1ccc(Cl)cc1)Cn1cncn1 (stereo not given),outcome,[11],inactive
same,outcome,[13],inactive
same,AC50,[9],22.7 µM (active)
C=CCc1ccc2c(c1)OCO2,outcome,[14],inactive
CCCCCCCCCCCCCN1CC(C)OC(C)C1 (stereo not given),outcome,[5],inactive
same,outcome,[15],inactive
same,outcome,[9],inactive
same,outcome,[6],inactive
O=C(N[C@H](c1ccccc1)[C@@H]1CN2CCC1CC2)c1c(Cl)ccc(C(F)(F)F)c1Cl,AC50,[9],19.8 µM (active)
CCCCC(CC)COC(=O)c1ccc(C(=O)OCC(CC)CCCC)c(C(=O)OCC(CC)CCCC)c1 (stereo not given),outcome,[13],inactive
same,outcome,[16],inactive
same,outcome,[14],inactive
COP(=S)(OC)SCN1C(=O)c2ccccc2C1=O,outcome,[4],inactive
C1=Cc2cccc3cccc1c23,outcome,[4],inactive
same,outcome,[9],inactive
O=C(Nc1ccccc1)c1ccccc1I,outcome,[9],inactive
O=C(Oc1ccc(Br)cc1)N1CCN2CCC1CC2,outcome,[14],inactive
CCOc1cccc(C2(N3CCN(c4ccccc4)CC3)CCC(C)CC2)c1 (stereo not given),outcome,[9],inactive
ClCCOCCCl,outcome,[11],inactive
same,outcome,[13],inactive
same,outcome,[14],inactive
O=[N+]([O-])C(Br)(CO)CO,AC50,[9],32.1 µM (active)
[Cl-].[Cl-].[Hg+2],AC50,[9],20.9 µM (active)
CNC(=O)Oc1cccc2c1OC(C)(C)C2,AC50,[9],27.3 µM (active)
same,outcome,[6],inactive
Cn1cc(-c2ccccc2)c(=O)c(-c2cccc(C(F)(F)F)c2)c1,outcome,[17],inactive
CCOC(=O)[C@]1(c2ccccc2)Oc2ccccc2[C@@H]1N,AC50,[9],16.7 µM (active)
OCCCBr,outcome,[16],inactive
C[C@]12C=CC3=C4CCC(=O)C=C4CC[C@H]3[C@@H]1CC[C@@H]2O,AC50,[11],35.3 µM (active)
same,outcome,[12],inactive
CCCCCCCCn1sccc1=O,AC50,[4],26 µM (active)
same,outcome,[16],inactive
CN(C)C(=O)Nc1ccc(Cl)cc1,outcome,[15],inactive
same,outcome,[9],inactive
Nc1ccc(N=Nc2ccccc2)cc1,outcome,[3],inactive
same,outcome,[8],inactive
Oc1ccccc1Cl,outcome,[15],inactive
same,outcome,[14],inactive
COC(=O)c1ccccc1N,AC50,[8],11.1 µM (active)

# From PubChem BioAssay (EPA / NIEHS)
